Here are results for 38 sequences from the OligoGym collection.
Also: reference of the scale not given here.

The first assay addresses EPAS1. Description: pooled miR-30 sensor sort-seq; sequence = guide strand. The settings on record: shRNA.
Take TTGTGTGTTCGCAGGAAGCTGA: the sensor-assay potency score (higher = more potent) was -0.595.

Take TTGAACAGGGATTCAGTCTGGT: the sensor-assay potency score (higher = more potent) stood at 0.262.

In the case of TAGAAGTCATTGAAGGTGGGGA, the sensor-assay potency score (higher = more potent) stood at 0.421.

For a further assay, the target named is EPB41. The assay is described as above. The settings on record: shRNA.
For the sequence TAGAGCACTAGCTTGCCTGGTC, the sensor-assay potency score (higher = more potent) is 0.107.

TAGCTTGCCTGGTCTGAGCTTG: the sensor-assay potency score (higher = more potent) is -0.0306.

For the sequence TAAAACTTTACATTAAATGTAA, the sensor-assay potency score (higher = more potent) was -0.313.

With TTTGTAGAAACAACCAGCCTGG, the sensor-assay potency score (higher = more potent) is 0.246.

In turn, TTCTGGGTCGTAGTCTCCCAGT showed a sensor-assay potency score (higher = more potent) of -1.42.

For the sequence TTCTTTGCCTTCTTCCTCGGAC, the sensor-assay potency score (higher = more potent) is -0.102.

TTTGATCTCCTCTTGACTCTTG registered a sensor-assay potency score (higher = more potent) of 0.604.

ATCTTCTCTGAGTTCTTCCTGA had a sensor-assay potency score (higher = more potent) of -0.459.

As to TTGATCTCCTCTTGACTCTTGT, the sensor-assay potency score (higher = more potent) turned out to be 0.588.

TTGACTCTTGTCTAAATCCTCC registered a sensor-assay potency score (higher = more potent) of -0.522.

Consider TTGGTCACTGACATGTCTGGGT, for which the sensor-assay potency score (higher = more potent) was -0.161.

TTATGTCTTCTGTTAACTGTGC yielded a sensor-assay potency score (higher = more potent) of -0.0684.

TATCTTGTTATGTCTTCTGTTA yielded a sensor-assay potency score (higher = more potent) of -0.573.

Take TTGAACAATTCTGATATCCTAA: the sensor-assay potency score (higher = more potent) was -0.113.

Take TTTTTCAGCTCACTGATGCTGG: the sensor-assay potency score (higher = more potent) was 0.147.

As for ATAATTTCTTAGCTGCTCGGTA, the sensor-assay potency score (higher = more potent) was -0.474.

TTTACTTGCTGTACGCTCGAAG had a sensor-assay potency score (higher = more potent) of 0.135.

In turn, TGTTTGACAAGATTCCTCCTGC registered a sensor-assay potency score (higher = more potent) of 0.721.

TTAGCTGCTCGGTAACTGGGAA yielded a sensor-assay potency score (higher = more potent) of -0.397.

Take TTGACAAGATTCCTCCTGCTGA: the sensor-assay potency score (higher = more potent) was -0.541.

The sequence TTCATAAACTGTGTCATCCAAC registered a sensor-assay potency score (higher = more potent) of -0.828.

For the sequence TTTACTTCTATTTTGGAGCACT, the sensor-assay potency score (higher = more potent) was -0.574.

TAGAATAATCTTGAAAGTCTGA displayed a sensor-assay potency score (higher = more potent) of 0.113.

In a further assay the target is EPC2. The description is as above. The settings on record: shRNA.
Take TTATTGTTCACAGTCTGCCCTG: the sensor-assay potency score (higher = more potent) was -0.344.

With TTCTTCACTATCACTGTCCTGT, the sensor-assay potency score (higher = more potent) came to 0.612.

TTTTTCTCTAAACACTTGCTGT came in with a sensor-assay potency score (higher = more potent) of -0.823.

Regarding TTAATTTCCATCTTTCTGTTAA, the sensor-assay potency score (higher = more potent) is -0.679.

In the case of TTGAGGTACATTCTTCACTATC, the sensor-assay potency score (higher = more potent) is -1.27.

Take TTGCATCTGAACTAACTGCTGC: the sensor-assay potency score (higher = more potent) came to 0.128.

With TAGTTTTACATTCTTGAACTTT, the sensor-assay potency score (higher = more potent) is -0.105.

As to TATAACTCTTTTTCTGATCTAC, the sensor-assay potency score (higher = more potent) came to 0.207.

Consider TTGCTGTTTCTGCTGAAGCTGG, for which the sensor-assay potency score (higher = more potent) is -1.06.

TTCTTGAAGTGTTACAAGCTGA returned a sensor-assay potency score (higher = more potent) of -0.486.

The sequence TTAAGTGCAATAATTCTCGTTT displayed a sensor-assay potency score (higher = more potent) of 0.497.

As to TTTCTCTAAACACTTGCTGTGC, the sensor-assay potency score (higher = more potent) is -0.595.
